High-throughput results (PubChem BioAssay)
Only some compounds are listed: those with a hit (about 2.3% of all), similar ones and a draw of the others.
M1 PAM parental: nonselective activator or artifact in parental CHO-K1 calcium assay | ATP EC20, Fluo-8 calcium fluorescence; 0% at ATP EC20, 100% at ATP max | 360,000 tested, 0.02% active | activation, % at 3 µM | AID 602247;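 active = activation above the run cutoff, the mean activation of all test compounds plus 3 SD, cut at about 40% in these data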;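 note: peak over basal fluorescence ratio in a 140 s read after ATP addition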
CHO-K1 Ca ag: M1 agonist counterscreen hit in parental CHO-K1 cells. Fluo-8 calcium fluorescence; scaled to maximal ATP response, vehicle zero. activation, % at 3 µM. 360,000 tested, 0.48% active. AID 602248; in the data active = activation above about 15%;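 note: untransfected CHO-K1 host cells lacking M1 receptor as counterscreen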
M1 PAM: potentiates human M1 receptor response to acetylcholine. P11229. CHO-K1 hM1, Fluo-8 calcium fluorescence, ACh EC20; 0% = ACh EC20, 100% = maximal ACh. activation, % at 3 µM. 360,000 tested, 0.088% active; in the data active = activation above about 19%, passing the limit was not always enough
Target sequence (P11229 whole entry, looked up): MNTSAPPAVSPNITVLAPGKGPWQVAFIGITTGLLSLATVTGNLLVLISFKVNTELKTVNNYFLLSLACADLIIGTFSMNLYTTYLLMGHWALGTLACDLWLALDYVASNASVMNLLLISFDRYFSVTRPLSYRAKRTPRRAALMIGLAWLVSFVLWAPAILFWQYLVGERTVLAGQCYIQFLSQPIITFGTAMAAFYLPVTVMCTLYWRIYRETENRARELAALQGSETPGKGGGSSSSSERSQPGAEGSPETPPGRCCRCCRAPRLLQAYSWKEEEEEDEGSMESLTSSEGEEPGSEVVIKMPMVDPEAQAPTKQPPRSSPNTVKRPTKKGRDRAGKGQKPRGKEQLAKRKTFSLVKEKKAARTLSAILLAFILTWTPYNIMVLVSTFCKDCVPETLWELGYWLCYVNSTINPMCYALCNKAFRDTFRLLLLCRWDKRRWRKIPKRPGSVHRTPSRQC
CHO-K1 Ca antag: M1 antagonist counterscreen hit in parental CHO-K1 cells | ATP-induced calcium, Fluo-8 fluorescence | inhibition, % at 3 µM | 360,000 tested, 0.6% active | AID 602250;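 active = inhibition above a per-plate cutoff, the plate's mean sample inhibition plus 3 SD, cut at about 24% in these data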;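 note: 0% = DMSO plus EC80 ATP and 100% = DMSO alone without ATP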
M1 ag: agonists of human M1 muscarinic receptor; 360,000 tested, 0.33% active; P11229; CHO-K1 hM1, Fluo-8 calcium fluorescence, agonist mode; 0% DMSO, 100% acetylcholine EC100; activation, % at 3 µM;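 active = activation above the run's mean compound activation plus 3 SD, cut at about 16% in these data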;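 note: peak over basal fluorescence ratio within a 140 s kinetic read after compound addition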
CHRM1 antagonist: antagonists of human M1 muscarinic receptor. P11229. CHO-K1 hM1, Fluo-8 calcium fluorescence, ACh EC80 antagonist. inhibition, % at 3 µM. 360,000 tested, 1.3% active. AID 588852;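 active = percent inhibition above its own plate's cutoff, namely the mean of that plate's compound wells plus 3 SD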;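 note: peak over basal fluorescence ratio during 140 s after agonist addition; 0% = ACh EC80 plus DMSO and 100% = DMSO alone without agonist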
The depositor's hits bear a star.

SMILES	M1 PAM parental	CHO-K1 Ca ag	M1 PAM	CHO-K1 Ca antag	M1 ag	CHRM1 antagonist
CCC1Sc2ccc(S(=O)(=O)Nc3ccc(OC)cc3)cc2NC1=O (centres undefined)	12.9	18.3*	-1.5	-4.3	15.1	8.2
Cc1cc([N+](=O)[O-])ccc1NCc1ccc2c(c1)OCCO2	11.8	1.6	15.3	-6.0	-0.8	-21.2
COc1ccc(CC(=O)Nc2ccc(S(=O)(=O)N(C)C3CCN(C)CC3)cc2)cc1	8.4	2.5	-0.6	7.4	-3.8	5.1
CN(C)c1ccc(CN2CCC(C(=O)NC(c3ccc(F)cc3)c3ccc4ccccc4n3)CC2)cc1 (centres undefined)	7.4	0.6	-27.7	3.2	-6.7	53.8*
CCS(=O)(=O)c1ccc2oc(SCC(=O)Nc3ccc(OC)cc3OC)nc2c1	26.7	1.0	6.6	-19.4	-3.1	-3.6
OC1(c2cccc(C(F)(F)F)c2)CCN(c2ncnc3c2[nH]c2ccccc23)CC1	-2.0	-0.2	-1.0	25.4*	-0.6	14.9
CCN=c1sc(C(=O)NCCc2ccccc2)cc(=O)n1CC	6.7	6.1	-3.6	14.8	4.4	30.2*
COC(=O)C(CCSC)NC(=O)c1cc2c(n(-c3ccccc3)c1=O)CC(C)(C)CC2=O (centres undefined)	-14.4	-0.5	3.4	26.9*	-3.1	6.5
COc1cc(NC(=O)[C@@H]2CCCN(S(=O)(=O)c3cccc4cccnc34)C2)cc(OC)c1OC	2.9	6.0	-8.7	-13.2	-3.9	14.9
O=C(C[n+]1cc(-c2ccccc2)n2c1CCC2)c1cccs1	-8.5	0.5	-1.6	-11.4	-15.5	3.1
FC(F)(F)c1cccc(NC(=S)NC2CCCC2)c1	-15.7	9.4	-14.1	24.6*	-4.2	18.2
CCN(CC)CCSc1nnc2c3cc(F)ccc3n(Cc3ccccc3)c2n1	-0.5	0.2	-20.7	-4.9	-10.9	13.9
O=C(CCSc1ccc(Cl)c(Cl)c1)NC12CC3CC(CC(C3)C1)C2	-5.9	0.7	-3.8	10.6	-5.6	-5.9
CCOC(=O)C1CCCN(C(=O)CCn2nc(-c3ccccc3)ccc2=O)C1 (centres undefined)	-11.1	-0.4	-3.9	24.0*	10.6	1.8
Nc1ccc(S(=O)(=O)Nc2nc(-c3ccccc3)cc(-c3ccccc3O)n2)cc1	12.9	2.4	1.5	-7.5	20.3*	-13.3
CC(C)(C)OC(=O)NCCCCCNC(=O)c1[nH]cnc1C(=O)N[C@@H](CCCCNC(=O)OC(C)(C)C)C(=O)OC(C)(C)C	-0.6	2.5	-22.3	-5.9	-5.5	30.0*
O=C(Nc1cccc(Cl)c1)c1cccc(N2C(=O)C3CC=CCC3C2=O)c1 (centres undefined)	5.8	17.0*	-5.8	-1.7	3.8	9.1
COC(=O)c1ccc(CN2CCc3ccccc32)cc1	-9.1	0.3	6.3	20.6	-3.7	-5.2
Cc1ccc(OCC(=O)Nc2cc(S(=O)(=O)N3CCCCC3)ccc2N2CCN(C)CC2)c(C)c1	-1.1	0.3	-8.9	-8.1	-8.0	6.9
CNCCC=C1c2ccccc2C=Cc2ccccc21	-2.8	0.8	-25.1	3.9	-3.9	98.0*
CCCc1cc(=O)[nH]c(SCC(=O)NC2(C#N)CCCCC2)n1	22.6	0.2	10.5	-9.2	-3.2	-13.5
CCn1c(CC(C)C)n[nH]c1=S	8.3	0.2	4.7	-4.9	-3.8	4.5
CC(C(=O)Nc1ccc(S(=O)(=O)N2CCCC2)cc1)N1CCc2ccccc2C1 (centres undefined)	11.8	0.9	-27.6	-16.3	-7.4	100.8*
CCC(=O)N1CCc2cc(S(=O)(=O)CCC(=O)N3CCN(c4ccc(F)cc4)CC3)ccc21	-21.2	1.4	1.9	0.9	-0.5	10.3
Cn1c(-c2ccc3c(c2)OCO3)cnc1NCc1ccccc1	-6.8	3.4	-21.1	-2.4	-6.6	10.2
C[C@@H](C(=O)OCC(=O)c1ccc(F)c(F)c1)N1C(=O)C2CCCCC2C1=O (some centres undefined)	-1.8	1.9	10.2	-9.7	-0.6	-3.7
CN(C)c1ccc(C=NNc2nc3c([nH]2)c(=O)n(C)c(=O)n3C)cc1	16.3	1.2	-13.5	-7.0	-1.6	24.3*
